{"source": "PubChem BioAssay AID1492", "about": "(National Center for Advancing Translational Sciences (NCATS), 2009)", "note": "Records with an inconclusive call do not appear. Unmarked numbers belong to inactive results. Activity calls are given as the source filed them. Calls come from the whole dose curve; as a rule, active = well fitted inhibition curve with a large enough effect; inconclusive = small, poorly fitted or top-dose-only effect; inactive = flat fitted curve, though single readings scatter."}
{"molecular_target": "Muscarinic acetylcholine receptor M1 (Rattus norvegicus) (UniProt P08482)", "assay": "Counterscreen Concentration-Response Assay for Antagonists of the Neuropeptide S Receptor: Muscarinic Receptor Calcium Signal Transduction.", "details": "CHO-M1 cells, carbachol-induced calcium fluorescence, FDSS; series mostly up to 20.2 µM; activity, negative = inhibition: at the top concentration", "description": "NIH Chemical Genomics Center [NCGC] NIH Molecular Libraries Probe Production centers Network [MLPCN] MLPCN Grant: X01-DA026210-01 Assay Submitter (PI): Heilig, Markus Alexander NCGC Assay Overview: Neuropeptide S receptor (NPSR), previously known as GPR154, is a recently de-orphanized G protein coupled receptor. Its endogenous ligand is the 20 amino acids peptide Neuropeptide S (NPS). […] NPS and its receptor are found in various tissues. Specifically they are highly expressed in brain areas that have been implicated in modulation of arousal, stress and anxiety. Central administration of NPS in mice produces an unusual profile of activity by inducing wakefulness and arousal, while at the same time suppressing anxiety. Therefore, NPSR may represent a novel drug target for the treatment of sleep and anxiety disorders. To identify NPSR antagonists, we developed a cell-based assay with transfected NPS receptor. NPS can stimulate the production of cAMP as well as release intracellular calcium in Chinese hamster ovary cells stably expressing NPS receptor. This change in intracellular calcium can be detected using a calcium indicator dye on a calcium imaging plate reader system (FDSS). To validate the specific action of compounds on the NPS receptor, a counterscreen was developed that tests compounds' antagonism of M1 muscarinic receptor stimulation by carbachol. The protein, gene and taxonomy linked to this assay refer to Rattus norvegicus, but Chinese Hamster ovary cells were actually used.\nNCGC Assay Protocol Summary: A Chinese hamster ovary (CHO) cell line stably expressing muscarinic acetylcholine M1 receptor (CHO-M1) was obtained from ATCC and maintained in F-12 Kaighn's media (Invitrogen, Carlsbad, CA, 21127) supplemented with 10 % FBS, 100 units/ml penicillin, 100 ug/ml streptomycin and 250 ug/ml geneticin at 37C, 5% CO2 in a humidified atmosphere. Before the assay, aliquots of cells were frozen and stored at -135C. The assay was performed on a FDSS-7000 kinetic plate reader in 1536-well format. The maximums of kinetic fluorescence responses were converted into text files using the instrument's software data export utility. […] AC50 values were determined from concentration-response data modeled with the standard Hill equation. CHO-M1 1536-well FDSS assay protocol: (1) Frozen CHO-M1 cells were thaw, washed once with fresh media and resuspended in F-12 Kaighn's media supplemented with 10 % FBS, 100 units/ml penicillin and 100 ug/ml streptomycin. Cells were plated at 3 ul/well (1200 cells) to black, clear-bottom, tissue-culture treated 1536-well plates, and then cultured at 37C, 5 % CO2 for 16 to 30 hours. (2) Add 3 ul of calcium dye (from High Performance PBX Calcium Assay Kit, BD Biosciences). The calcium dye was prepared according to the manufactory's instruction. (3) Incubation at 37C, 5 % CO2 for 60 min. (4) Add 23 nl/well of compound in DMSO solution. The final titration for each compound was between 0.6 nM and 46 uM. (5) Load plates to FDSS-7000. The following steps were performed on FDSS-7000. (6) Record fluorescent background (Ex 480 nm, Em 520-560 nm) for 10 s. (7) Add 2 ul of stimulation reagent (1X HBSS buffer, 0.1% BSA, 60 nM carbachol). Record antagonist response (Ex 480 nm, Em 520-560 nm) for 180 s. Keywords: MLSMR, MLPCN, NIH Roadmap, qHTS, NCGC, NPS, Neuropeptide S Antagonists", "units": {"activity, negative = inhibition": "%"}}
{"smiles": "Cc1cccnc1NC(=O)c1c(O)c2cccc3c2n(c1=O)CCC3", "activity, negative = inhibition": -12.7}
{"smiles": "CCC(C)n1c(=O)c(C(=O)Nc2ccccc2S(N)(=O)=O)c(O)c2ccccc21", "note": "(stereo not given)", "activity, negative = inhibition": -8.1}
{"smiles": "C=CCn1c(SCCN2C(=O)c3ccccc3C2=O)nc2scc(-c3ccccc3)c2c1=O", "activity, negative = inhibition": 11.2}
{"smiles": "O=[N+]([O-])c1cc2c(cc1/C=N/n1c(-c3ccccc3)n[nH]c1=S)OCO2", "activity, negative = inhibition": -9.38}
{"smiles": "O=c1cc(-c2c(F)c(F)c(F)c(F)c2F)oc2c(F)c(F)c(F)c(F)c12", "Potency": "5.01 µM (active)"}
{"smiles": "O=C(O)C1CCN(c2nc(-c3ccccc3)nc3c2oc2ccccc23)CC1", "activity, negative = inhibition": -11.1}
{"smiles": "O=C(N1CCOCC1)C1(c2ccc(Cl)cc2)CCCC1", "activity, negative = inhibition": 15.5}
{"smiles": "CC(=O)n1nc2nc(C)cc(C)c2c1N", "activity, negative = inhibition": -5.44}
{"smiles": "O=C(CSC1=NCCS1)Nc1ccnc2ccccc12", "activity, negative = inhibition": 7.63}
{"smiles": "OC(C#Cc1ccccn1)c1cccs1", "note": "(stereo not given)", "activity, negative = inhibition": -17}
{"smiles": "Cc1ccc(-c2nnn(CC(=O)Nc3ccccc3-c3ccccc3)n2)c(-n2cnnn2)c1", "activity, negative = inhibition": 6.88}
{"smiles": "C#CC(=O)N(c1cccc(OC)c1)C(C(=O)NC1CCCC1)c1cccs1", "note": "(stereo not given)", "activity, negative = inhibition": -9.03}
{"smiles": "N#Cc1cnn(-c2ncnc3sc4c(c23)CCCC4)c1N", "activity, negative = inhibition": 9.92}
{"smiles": "COc1ccc(/C=C2\\CCCC3C2=NN(C(=O)c2ccco2)C3c2ccc(OC)c(OC)c2)cc1OC", "note": "(stereo not given)", "activity, negative = inhibition": 12.2}
{"smiles": "N#CC(C#N)=c1ccc2c(c1)NC1(CCCCC1)N=2", "activity, negative = inhibition": -17.5}
{"smiles": "CCC(Sc1ccc2nnc(-c3cccnc3)n2n1)C(=O)O", "note": "(stereo not given)", "activity, negative = inhibition": -10.5}
{"smiles": "CCc1ccc2oc(-c3cc(N)cc(C)c3O)nc2c1", "activity, negative = inhibition": 17.3}
{"smiles": "Cc1ccc(-c2ccc(/C=C3\\C(=O)ON=C3c3ccccc3)o2)c([N+](=O)[O-])c1", "Potency": "3.98 µM (active)"}
{"smiles": "CC(=O)c1cc(NC(=O)c2ccccc2)c(=O)oc1/C=C/N(C)C", "activity, negative = inhibition": -17.1}
{"smiles": "Cc1ccc2oc(-c3cccc(NC(=S)NC(=O)/C=C/c4ccco4)c3)nc2c1", "activity, negative = inhibition": -15.2}
{"smiles": "Cc1ccc(/C=C2\\SC(=S)N(CC(=O)Nc3ncc(Cc4ccccc4Cl)s3)C2=O)cc1", "activity, negative = inhibition": -5.69}
{"smiles": "CCN(CC)S(=O)(=O)c1ccc2c(c1)nc(SC(C)C(N)=O)n2-c1ccc(OC)cc1", "note": "(stereo not given)", "activity, negative = inhibition": -10.2}
{"smiles": "c1cncc(-c2nc(-c3ccco3)cs2)c1", "activity, negative = inhibition": 3.25}
{"smiles": "CN(CC(=O)NCc1ccc(F)cc1)S(=O)(=O)c1cccc2nsnc12", "activity, negative = inhibition": 7.72}
{"smiles": "CN(C)c1ccc(N2CN=C3SCC(=O)N3C2)cc1", "activity, negative = inhibition": -3.33}
{"smiles": "COc1ccc(C2c3c(ncn(CCN4CCOCC4)c3=N)Oc3ccc4ccccc4c32)cc1OC", "note": "(stereo not given)", "activity, negative = inhibition": 17.8}
{"smiles": "Cc1ccc2nc3ccc(N4CCCCCCC4)nn3c(=O)c2c1", "activity, negative = inhibition": 3.52}
{"smiles": "CCC(C)(C)NC(=O)Cc1ccc(C)cc1", "activity, negative = inhibition": 4.41}
{"smiles": "CN(Cc1cc(=O)[nH]c2ccccc12)C(=O)c1ccccc1", "activity, negative = inhibition": -5.45}
{"smiles": "CC1CCCCN1S(=O)(=O)c1ccc(C(=O)Nc2sccc2C(N)=O)cc1", "note": "(stereo not given)", "activity, negative = inhibition": -6.92}
{"smiles": "Nc1ccc(-c2nc3c(Cl)cc(N)cc3[nH]2)cc1", "activity, negative = inhibition": -5.43}
{"smiles": "O=C(NCCCN1CCOCC1)c1cc2c(=O)[nH]c3ccccc3c2s1", "activity, negative = inhibition": 4.61}
{"smiles": "Cc1cc(OCC(=O)c2ccc(Br)cc2)ccc1N1C(=O)CCC1=O", "activity, negative = inhibition": -0.282}
{"smiles": "CN(C)c1ccc(N=Cc2ccco2)cc1", "activity, negative = inhibition": 3.92}
{"smiles": "c1ccc(-c2ccc(-c3nc(-c4cccnc4)no3)cc2)cc1", "activity, negative = inhibition": 12.7}
{"smiles": "c1ccc(N2CCN(Cc3ccnc4ccccc34)CC2)cc1", "activity, negative = inhibition": 12.5}
{"smiles": "Cc1ccc(Cn2cc(SCC(=O)Nc3nccs3)c3ccccc32)cc1", "activity, negative = inhibition": -0.635}
{"smiles": "O=C(Nc1nccs1)C1CCCN1S(=O)(=O)c1ccc(Cl)cc1", "note": "(stereo not given)", "activity, negative = inhibition": 14.5}
{"smiles": "O=C(/C(=C/c1ccc(Cl)cc1)c1nc2ccccc2[nH]1)c1cccs1", "Potency": "7.94 µM (active)"}
{"smiles": "Cc1cccc(-c2nnc(SCc3cc(=O)[nH]c4ccccc34)n2C)c1", "activity, negative = inhibition": 3.42}
